Measured values published in PubChem BioAssay (Tox21).
Results filed as inconclusive are left out. A call without a number means that no potency is given here. Active and inactive are the calls of the source. The call rests on the fitted dose curve; in most records, active means well fitted curve in the direction sought with a large enough effect in the repeat runs; inconclusive means weak or mixed curves; inactive means no such curve, though single readings can be large; an effect the other way counts as inactive or inconclusive.

Target: Voltage-gated inwardly rectifying potassium channel KCNH2 (Homo sapiens) (UniProt Q12809)
Assay: Human Ether-a-go-go-Related Gene (hERG) channel small molecule antagonists: fluorescence cell-based qHTS assay (AID 1671200);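 on activity change, negative = inhibition: hERG-expressing U2OS cells given a thallium stimulus after FluxOR II dye loading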
Conditions: hERG-U2OS cells, FluxOR thallium flux fluorescence; series mostly up to 76.8 µM
Method in brief: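 Quantitative HTS in hERG-U2OS cells: thallium entry through the channel reports activity, read as continuous 480/540 nm fluorescence over 2 min after stimulus addition.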
Further: nearly all actives have a fitted effect of over 50% in size.
Potency means the concentration at half of the fitted maximal effect.

Chain of Voltage-gated inwardly rectifying potassium channel KCNH2 (Homo sapiens) (Q12809 whole entry, looked up): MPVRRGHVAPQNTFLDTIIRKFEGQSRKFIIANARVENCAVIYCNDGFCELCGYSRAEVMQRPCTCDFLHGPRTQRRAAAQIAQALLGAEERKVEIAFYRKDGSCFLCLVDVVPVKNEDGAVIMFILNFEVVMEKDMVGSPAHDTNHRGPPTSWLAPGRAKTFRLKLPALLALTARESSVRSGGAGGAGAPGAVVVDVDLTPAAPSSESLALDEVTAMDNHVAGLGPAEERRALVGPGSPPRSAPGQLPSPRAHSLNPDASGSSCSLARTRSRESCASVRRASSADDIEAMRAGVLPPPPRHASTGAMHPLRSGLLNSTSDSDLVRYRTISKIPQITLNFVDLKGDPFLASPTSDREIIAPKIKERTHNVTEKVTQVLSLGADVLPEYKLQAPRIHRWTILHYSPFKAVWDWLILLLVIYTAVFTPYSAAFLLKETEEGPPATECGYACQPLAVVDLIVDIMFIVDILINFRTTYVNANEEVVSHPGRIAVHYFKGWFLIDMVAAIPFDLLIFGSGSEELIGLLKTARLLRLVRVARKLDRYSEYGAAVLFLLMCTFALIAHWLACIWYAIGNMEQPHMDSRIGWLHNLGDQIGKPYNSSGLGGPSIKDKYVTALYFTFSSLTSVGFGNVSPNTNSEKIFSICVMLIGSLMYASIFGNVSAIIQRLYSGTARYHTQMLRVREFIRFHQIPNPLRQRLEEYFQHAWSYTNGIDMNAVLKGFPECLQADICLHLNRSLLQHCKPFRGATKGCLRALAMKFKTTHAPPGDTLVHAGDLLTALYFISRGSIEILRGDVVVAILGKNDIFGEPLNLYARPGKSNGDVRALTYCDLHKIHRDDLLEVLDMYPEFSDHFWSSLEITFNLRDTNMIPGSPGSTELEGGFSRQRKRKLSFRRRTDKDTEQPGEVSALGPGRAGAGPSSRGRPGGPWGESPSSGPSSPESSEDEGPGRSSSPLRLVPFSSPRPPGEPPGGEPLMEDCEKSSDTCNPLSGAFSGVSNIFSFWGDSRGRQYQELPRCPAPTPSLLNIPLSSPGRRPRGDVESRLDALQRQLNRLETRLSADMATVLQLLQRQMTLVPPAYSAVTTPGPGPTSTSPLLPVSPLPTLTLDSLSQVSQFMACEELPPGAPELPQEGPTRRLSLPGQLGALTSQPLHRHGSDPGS

Compound | Potency | activity change, negative = inhibition
CCN[C@H]1CN(CCCOC)S(=O)(=O)c2sc(S(N)(=O)=O)cc21 | inactive | 
CCCN(CCC)C(=O)C(CCC(=O)O)NC(=O)c1ccccc1 (centres undefined) | inactive | 
CCCCN1C[C@H](O)[C@@H](O)[C@H](O)[C@H]1CO | inactive | 
C[C@@H]1CN(c2c(F)c(N)c3c(=O)c(C(=O)O)cn(C4CC4)c3c2F)C[C@H](C)N1 |  | -2.21% [at 15.8 µM] (inactive)
COc1ccc(S(=O)(=O)Nc2nnc(CC(C)C)s2)cc1 | inactive | 
Cc1c(C(=O)NCCO)[n+](=O)c2ccccc2n1[O-] | inactive | 
COc1ccccc1OCC(O)COC(N)=O (centres undefined) | inactive | 
CC1(C)S[C@@H]2[C@H](NC(=O)C(C(=O)O)c3ccccc3)C(=O)N2[C@H]1C(=O)O (some centres undefined) | inactive | 
CCN(CC)CCNC(=O)COc1ccc(Cl)cc1 | 13.4 µM (active) | 
CCOC(=O)[C@H](CCc1ccccc1)N[C@@H](C)C(=O)N1Cc2cc(OC)c(OC)cc2C[C@H]1C(=O)O | inactive | 
CO[C@@]1(NC(=O)CSCC#N)C(=O)N2C(C(=O)O)=C(CSc3nnnn3C)CS[C@@H]21 | inactive | 
CCOC(=O)c1ccccc1O | inactive | 

Target: Cytochrome P450 3A4 (Homo sapiens) (UniProt P08684)
Assay: Cytochrome P450 Family 3 Subfamily A Member 4 (CYP3A4) small molecule antagonists: luciferase reporter qHTS assay (AID 1671201)
Conditions: P450-Glo CYP3A4 enzyme, luciferin luminescence, 1 h; series mostly up to 115 µM
Method in brief: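 Inhibition of CYP3A4 is measured as loss of light: the enzyme converts a proluciferin substrate to luciferin, detected luminescently. Reaction ran 1 h at room temperature with NADPH regeneration after a 10 min compound preincubation.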

Chain of Cytochrome P450 3A4 (Homo sapiens) (P08684 whole entry, looked up): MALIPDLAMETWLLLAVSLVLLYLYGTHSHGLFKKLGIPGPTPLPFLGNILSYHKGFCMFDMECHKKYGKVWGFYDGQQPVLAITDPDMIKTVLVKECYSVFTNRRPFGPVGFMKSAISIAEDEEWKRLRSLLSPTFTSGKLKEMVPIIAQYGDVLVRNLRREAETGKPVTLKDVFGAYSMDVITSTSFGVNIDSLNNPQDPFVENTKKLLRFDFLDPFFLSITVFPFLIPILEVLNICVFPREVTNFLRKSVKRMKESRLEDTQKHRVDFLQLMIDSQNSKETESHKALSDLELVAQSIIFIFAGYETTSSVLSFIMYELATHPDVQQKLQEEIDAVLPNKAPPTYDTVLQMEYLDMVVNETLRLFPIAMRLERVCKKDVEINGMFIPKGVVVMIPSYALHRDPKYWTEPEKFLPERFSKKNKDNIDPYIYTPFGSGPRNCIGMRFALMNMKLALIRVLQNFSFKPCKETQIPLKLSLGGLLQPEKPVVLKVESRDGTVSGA

Compound | Potency | activity change, negative = inhibition
CCC(=O)Nc1ccc(O)cc1 | inactive | 
CC(=O)Oc1cc(C(C)C)c(OCCN(C)C)cc1C | inactive | 
O=c1[nH]cnc2c1ncn2[C@@H]1O[C@H](CO)[C@@H](O)[C@H]1O | inactive | 
OCc1ccccc1O | inactive | 
C[C@@H]1CN(c2c(F)c(F)c3c(=O)c(C(=O)O)cn(C4CC4)c3c2F)C[C@H](C)N1 |  | 9.32% [at 23.6 µM] (inactive)
CC(=O)N(CC(O)CN(C(C)=O)c1c(I)c(C(=O)NCC(O)CO)c(I)c(C(=O)NCC(O)CO)c1I)c1c(I)c(C(=O)NCC(O)CO)c(I)c(C(=O)NCC(O)CO)c1I (centres undefined) | inactive | 
CC(C)O | inactive | 
CN1CCN(c2c(F)cc3c(=O)c(C(=O)O)cn(CCF)c3c2F)CC1 | inactive | 
O=c1[nH]c(=O)n([C@H]2C[C@H](O)[C@@H](CO)O2)cc1C(F)(F)F | inactive | 
Cc1nnc(SCC2=C(C(=O)O)N3C(=O)[C@@H](NC(=O)Cn4cnnn4)[C@H]3SC2)s1 | inactive | 
CCCCc1ccc2nc(NC(=O)OC)[nH]c2c1 | inactive | 
NC/C=C/C(=O)O | inactive | 
COc1ccccc1N1CCN(CCCNc2cc(=O)n(C)c(=O)n2C)CC1 | inactive | 
CS(=O)(=O)c1ccc([C@@H](O)[C@@H](CF)NC(=O)C(Cl)Cl)cc1 | inactive | 
Cc1cc(NS(=O)(=O)c2ccc(N)cc2)nc(C)n1 | inactive | 
FC(F)(F)C(F)(F)C(F)(F)C(F)(F)C(F)(F)C(F)(F)C(F)(F)C(F)(F)Br | inactive | 
CCN(CC)CC1CCCCN1CC(=O)N1c2ccccc2C(=O)Nc2cccnc21 (centres undefined) | 6.92 µM (active) | 
CCN[C@H]1CN(CCCOC)S(=O)(=O)c2sc(S(N)(=O)=O)cc21 | inactive | 
CCCN(CCC)C(=O)C(CCC(=O)O)NC(=O)c1ccccc1 (centres undefined) | inactive | 
CCCCN1C[C@H](O)[C@@H](O)[C@H](O)[C@H]1CO | inactive | 
C[C@@H]1CN(c2c(F)c(N)c3c(=O)c(C(=O)O)cn(C4CC4)c3c2F)C[C@H](C)N1 |  | -3.59% [at 23.6 µM] (inactive)
COc1ccc(S(=O)(=O)Nc2nnc(CC(C)C)s2)cc1 | inactive | 
Cc1c(C(=O)NCCO)[n+](=O)c2ccccc2n1[O-] | inactive | 
COc1ccccc1OCC(O)COC(N)=O (centres undefined) | inactive | 
CC1(C)S[C@@H]2[C@H](NC(=O)C(C(=O)O)c3ccccc3)C(=O)N2[C@H]1C(=O)O (some centres undefined) | inactive | 
CO[C@@]1(NC(=O)CSCC#N)C(=O)N2C(C(=O)O)=C(CSc3nnnn3C)CS[C@@H]21 | inactive | 
CCOC(=O)c1ccccc1O | inactive | 
